# Assay results as given in PubChem BioAssay AID489042 (NMMLSC, 2010).
# A number with no mark means an inactive call. Calls of active or inactive are those of the source. Rule as the data show it: active = inhibition score above about 11; inactive = the rest.
# Assay: S. cerevisiae short- and long-term growth effects – BY4741, OD595, 24 h, dose response (AID 489042)
# Details: active compounds read high
row,SMILES,inhibition score
1,FC(F)(F)c1nc2cc3nc4ccccc4[nH]c3cc2n1,0
2,CCC(=Nc1ccccc1O)C1=C(O)CC(c2ccccc2)CC1=O (centres undefined),10
3,CC(C)(C)Nc1ncnc2c1cnn2-c1ccccc1,10
4,N#CC(c1nc2ccccc2nc1N1CCCC1)S(=O)(=O)c1ccccc1 (centres undefined),0
5,COc1ccc2nc3ccccc3nc2c1NC(=O)c1ccccc1Cl,0
6,CN(C)CCNc1ncnc2c1cnn2-c1ccc(Cl)cc1,0
7,Cc1ccccc1NC(=O)c1cccc2nc3ccccc3nc12,0
8,CC(C)(C)n1nc(-c2ccc(Cl)cc2)c2c(N)ncnc21,21 (active)
9,Cc1cccc2nc3ccccc3nc12,10
10,Cc1cc(C)cc(NC(=O)CN2CCN(c3ccccn3)CC2)c1,0
11,COc1ccc2nc3cccc(OC)c3nc2c1,10
12,O=C(Nc1ccc2nc3ccccc3nc2c1)c1ccc(Br)cc1,0
13,O=C(O)c1cnc2ccccc2n1,0
14,COC(=O)c1cccc2nc3c(C(C)O)cccc3nc12 (centres undefined),0
15,CC(C)(C)n1nc(-c2ccc(F)cc2)c2c(N)ncnc21,21 (active)
16,O=C(/C=C/c1ccccc1)NC(=S)NNC(=O)Cc1cccs1,21 (active)
17,CCc1nc(NC(C)(C)C)c2cnn(-c3ccccc3)c2n1,0
18,c1ccc2[nH]c3cc4ncnc4cc3nc2c1,0
19,CSc1nnc2c3cc(F)ccc3n(C)c2n1,21 (active)
20,C=CCSc1nnc(-c2ccc([N+](=O)[O-])cc2)o1,10
21,O=C(/C=C/c1cccs1)NC(=S)NNC(=O)Cc1cccs1,21 (active)
22,O=C(OCc1c(F)cccc1Cl)c1cnc2ccccc2n1,0
23,Cc1cc(C)c2[nH]c3nc(SCC(=O)O)nnc3c2c1,0
24,COc1ccc2c3c(cccc13)N(C)N=C2C,10
25,Cc1ccc(-c2nn(C(C)(C)C)c3ncnc(N)c23)cc1,21 (active)
26,O=C(Nc1cccc(Cl)c1)Nc1ccc2nccnc2c1,0
27,CC(C)OC(=O)CSc1nnc(-c2ccc(Cl)cc2Cl)o1,0
28,O=C(c1cccc2nc3ccccc3nc12)N1CCOCC1,0
29,CCN(CC)c1ccc2nc3ccc(N)cc3[n+](-c3ccccc3)c2c1,0
